Compounds with a hit are over-represented: about 3.4% of the library has one in this group of screens.
PP1 counter = PP1-alpha (human) inhibition in PP5 counter-screen | P62136 | purified PP1alpha, OMFP fluorescence | inhibition, % at 6.7 µM | hit rate 0.9% among 320,000 | AID 2235;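 active = inhibition above the mean inhibition of all tested compounds plus 3 SD, computed separately for each screening campaign, cut at about 15% in these data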
PAFAH1B2 FP inh = PAFAH1B2 (human) inhibition. hit rate 1.2% among 340,000. inhibition, % at 3.39 µM. P68402. recombinant PAFAH1B2, FP-rhodamine activity probe, fluorescence polarization;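 active = inhibition above the mean of all tested compounds plus 3 SD, cut at about 24% in these data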;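 note: 0% = enzyme with DMSO and 100% = wells lacking PAFAH1B2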
PAFAH1B3 FP inh = inhibitors of human PAFAH1B3. Q15102. recombinant PAFAH1B3, FP-rhodamine probe, fluorescence polarization. inhibition, % at 3.39 µM. hit rate 0.28% among 340,000. AID 492972;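 active = inhibition above the screen-wide average of all tested compounds plus 3 SD, cut at about 25% in these data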;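 note: 0% = enzyme with DMSO only and 100% = wells lacking PAFAH1B3 protein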
Target sequence (Q15102 whole entry, looked up): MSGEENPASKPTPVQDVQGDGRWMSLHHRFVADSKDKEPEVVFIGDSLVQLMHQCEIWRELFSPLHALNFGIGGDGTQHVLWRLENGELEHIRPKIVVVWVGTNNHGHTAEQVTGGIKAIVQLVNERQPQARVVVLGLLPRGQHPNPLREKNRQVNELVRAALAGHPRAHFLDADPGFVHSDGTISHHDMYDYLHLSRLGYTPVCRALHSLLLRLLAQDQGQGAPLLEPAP
PAFAH2 FP inh = inhibitors of human PAFAH2. recombinant PAFAH2, FP-rhodamine activity probe, fluorescence polarization. inhibition, % at 3.39 µM. hit rate 0.99% among 340,000. AID 492956;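 active = inhibition above the mean over all tested compounds plus 3 SD, cut at about 30% in these data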;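 note: inhibitors block probe labeling of enzyme so polarization drops; 0% = enzyme with DMSO and 100% = wells lacking PAFAH2 protein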
PP5 primary = PP5 (human) phosphatase inhibition. P53041. hit rate 0.18% among 320,000. inhibition, % at 6.7 µM. purified PP5c, OMFP substrate fluorescence;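 active = inhibition above the campaign's mean inhibition across all tested compounds plus 3 SD, cut at about 9.5% in these data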;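 note: 0% = DMSO only and 100% = 100 µM cantharidin control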
pPAFAH inh = inhibitors of human plasma PAF acetylhydrolase (pPAFAH). recombinant pPAFAH, FP-rhodamine probe fluorescence polarization. Q13093. AID 463082. inhibition, % at 3.39 µM. hit rate 1.5% among 330,000;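 active = inhibition above the mean inhibition across the screen plus 3 SD, cut at about 25% in these data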;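 note: inhibitors block binding of the rhodamine activity-based probe so polarization drops; 0% = enzyme with DMSO and 100% = wells lacking pPAFAH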
Target sequence (Q13093 whole entry, looked up): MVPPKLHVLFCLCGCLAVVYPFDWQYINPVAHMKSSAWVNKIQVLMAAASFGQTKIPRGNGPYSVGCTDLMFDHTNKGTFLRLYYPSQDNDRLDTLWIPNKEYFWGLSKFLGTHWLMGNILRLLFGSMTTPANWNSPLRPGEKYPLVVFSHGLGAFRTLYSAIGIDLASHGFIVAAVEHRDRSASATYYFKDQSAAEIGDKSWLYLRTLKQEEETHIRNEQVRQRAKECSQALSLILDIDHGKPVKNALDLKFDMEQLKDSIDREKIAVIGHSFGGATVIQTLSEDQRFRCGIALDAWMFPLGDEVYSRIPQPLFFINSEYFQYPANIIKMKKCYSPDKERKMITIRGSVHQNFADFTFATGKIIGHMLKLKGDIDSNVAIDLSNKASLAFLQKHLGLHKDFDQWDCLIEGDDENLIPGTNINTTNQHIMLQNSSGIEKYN
An asterisk follows results filed as active; nt = not tested or not shown.

SMILES | PP1 counter | PAFAH1B2 FP inh | PAFAH1B3 FP inh | PAFAH2 FP inh | PP5 primary | pPAFAH inh
Cc1cccc(OCC(=O)NCC2CCCO2)c1C (stereo not drawn) | 3.4 | 2.8 | 0.4 | 8.0 | -0.7 | 8.4
O=C(COc1ccc(S(=O)(=O)Nc2ccccc2)cc1)NCc1ccncc1 | 1.5 | 4.6 | 4.6 | 6.7 | 3.5 | 27.2*
O=C(N/N=C/c1c[nH]c2ccccc12)c1cccc(Cl)c1 | 7.4 | 8.4 | -2.5 | 9.2 | 0.8 | 5.3
NC(=O)COC(=O)CC(c1ccccc1)c1ccccc1 | -2.4 | 2.9 | 1.1 | -2.1 | -0.2 | 1.4
Cc1ccc(NS(=O)(=O)c2ccc(C(=O)NCc3ccccn3)cc2)cc1 | 2.2 | 5.7 | 7.0 | 2.3 | 2.9 | 30.6*
Cc1ccc(C(=O)C2=C(O)C(=O)N(CCCn3ccnc3)C2c2ccc(OC(C)C)cc2)o1 (stereo not drawn) | 15.3* | -0.4 | -8.1 | -2.2 | -8.7 | 3.0
CCC1Oc2ccccc2N(CC(=O)NCCCN2CCOCC2)C1=O (stereo not drawn) | -3.4 | 0.1 | -4.1 | 0.6 | -1.2 | 0.2
O=C(NC(=S)NNC(=O)c1ccccc1O)c1cccnc1 | 5.7 | 19.2 | 25.5* | 59.9* | -0.1 | 15.9
O=C(CCl)N(c1ccc(Cl)cc1)c1c[nH]c2ccccc12 | 1.4 | 8.1 | 1.6 | 2.6 | 4.8 | -1.4
O=c1[nH][nH]c(-c2ccccc2)c1-c1ccccc1 | nt | 24.9* | 11.7 | 3.1 | nt | nt
Cc1cc(Cl)ccc1OCC(=O)Nc1ccccc1N1CCOCC1 | 5.5 | 4.0 | 5.7 | 6.4 | 2.2 | 7.2
O=C(NCCN1CCOCC1)c1ccc(/C=C2\Sc3ccccc3N(Cc3ccccc3F)C2=O)cc1 | 1.4 | -1.3 | 2.0 | -7.7 | 5.7 | 32.5*
Cc1ccc(-c2cc(C(=O)NCc3ccco3)c3ccccc3n2)o1 | 15.3* | -2.6 | 6.0 | 7.5 | -3.8 | 22.2
O=C(CCN1C(=O)c2ccccc2C1=O)Nc1sc2c(c1C(=O)NCc1ccco1)CCCC2 | 9.8 | -3.4 | 1.5 | -1.2 | 0.1 | 5.6
CCCCn1c(N)c(N(CC(C)C)C(=O)CN2C(=O)NC3(CCC(C(C)(C)CC)CC3)C2=O)c(=O)[nH]c1=O (stereo not drawn) | nt | 31.3* | 6.7 | -0.5 | nt | nt
CC1CC1C(=O)OCC(=O)NC(=O)c1ccc(C(C)(C)C)cc1 (stereo not drawn) | nt | 2.8 | 8.8 | 2.8 | nt | 1.9
COc1ccc(NS(=O)(=O)c2cccc(C(=O)NNC(=O)c3ccc(O)c(Cl)c3)c2)cc1 | 1.6 | 1.4 | 6.1 | 1.0 | 0.8 | 10.2
O=C(COC(=O)c1ccccn1)Nc1cccnc1Cl | 3.9 | 4.4 | 3.1 | 3.8 | -0.5 | 4.1
O=C(CCc1ccccc1)c1c(O)cc(O)cc1O | -0.5 | 42.3* | 1.5 | 4.4 | 7.2 | 10.3
CCOc1ccc(NC(=O)C23CC4CC(C2)CC(c2ccccc2)(C4)C3)cc1 | 1.1 | 26.7* | 8.0 | 4.9 | 1.3 | 3.9
CCN(CC)C(=S)Nc1ccc(OC(F)F)cc1 | -1.4 | 2.5 | -0.8 | 2.2 | 0.3 | 5.4
Cc1ccccc1CN1C(=O)/C(=C\c2ccc(C(=O)NCCN3CCOCC3)cc2)Sc2ccccc21 | -1.5 | 1.9 | -3.1 | 9.0 | 4.1 | 20.7
COc1ccc(-c2nc(SCc3ccccc3)n(S(C)(=O)=O)n2)cc1 | 1.5 | -0.8 | 6.5 | 9.5 | 11.4* | 2.2
Cc1ccc(C(=O)C2=C(O)C(=O)N(Cc3cccnc3)C2c2ccc(Br)cc2)o1 (stereo not drawn) | 18.7* | 4.6 | 12.0 | 12.1 | 2.8 | 1.7
O=C(NN=Cc1cc([N+](=O)[O-])ccc1O)c1cccc2ccccc12 | nt | 6.2 | 10.6 | 24.6 | nt | nt
SMILES | PP1 counter | PAFAH1B2 FP inh | PAFAH1B3 FP inh | PAFAH2 FP inh | PP5 primary | pPAFAH inh
COC(=O)C1=C(C)N(Cc2ccccc2)C(=NCc2cccc(C(F)(F)F)c2)N[C@H]1c1cccc(C(F)(F)F)c1 | nt | 3.5 | 3.6 | -9.2 | nt | 0.5
COc1ccc(-c2sc3ccc(OC)cc3c2C#Cc2cncn2C)cc1 | nt | 1.7 | 8.0 | -13.0 | nt | 18.1
COc1cc(C(=O)Nc2nc(OC)c(-c3ccccc3)c(OC)n2)cc(OC)c1OC | -0.2 | 4.7 | 14.2 | -4.3 | 3.0 | 14.1
CCN(CC)S(=O)(=O)c1ccc(C(=O)Nc2nnc(-c3ccco3)o2)cc1 | 5.7 | -2.0 | -10.2 | 0.8 | 2.1 | -1.9
CN(Cc1nc(-c2cnccn2)no1)Cc1cccc2ccccc12 | 2.3 | 4.1 | 3.6 | 4.1 | 3.1 | 0.8
Cc1ccc(S(=O)(=O)N2[C@@H](c3ccccc3F)C(C(=O)O)=CC[C@H]2c2cccs2)cc1 | 3.0 | 21.0 | 10.2 | 4.7 | -0.5 | 2.1
COc1ccc([C@@H]2CC=C(C(=O)O)[C@H](c3ccc(C)cc3)N2S(=O)(=O)c2ccc(C)cc2)cc1OC | nt | 11.7 | 5.5 | -0.8 | nt | 6.8
CC(NC(=O)COC(=O)c1cc(Cl)ccc1O)C1CC2CCC1C2 (stereo not drawn) | 0.8 | 26.5* | 3.6 | 28.8 | 3.3 | 7.2
O=C(COC(=O)c1cncc(Br)c1)NC1CCCC1 | -1.5 | 0.0 | 0.0 | 5.0 | 2.0 | -4.3
CC(=O)Nc1ccc(NC(=O)c2ccc(-c3ccc([N+](=O)[O-])cc3)o2)cc1 | 16.4* | -2.2 | 6.1 | -3.7 | 0.8 | -1.0
CC1CCCCC1NC(=O)COC(=O)C12CC3CC(CC(Cl)(C3)C1)C2 (stereo not drawn) | 3.2 | 35.2* | 8.3 | 61.6* | 2.3 | 6.9
Oc1c(Br)cc(Br)cc1C=Nc1cccc2ncccc12 | 7.7 | 3.8 | 8.4 | 13.9 | 6.5 | 27.8*
CCN(CC)C(=O)Cn1cnc2sc(C(=O)Nc3cc(OC)c(OC)c(OC)c3)c(C)c2c1=O | 15.2* | 2.7 | 1.6 | 0.9 | 6.1 | -0.4
COc1ccccc1N1CCN(C(=O)c2cc(=O)c3ccc(C)cc3o2)CC1 | 1.6 | 3.5 | 8.8 | -1.2 | 1.5 | 3.8
Cc1c2cc(O)c(=O)cc-2oc2cc(O)c(O)cc12 | 33.1* | 85.2* | 88.8* | 96.4* | -13.3 | 77.6*
CCOc1ccccc1C(=O)NCC(=O)NNC(=O)c1cccc(S(=O)(=O)Nc2ccc(OC)cc2)c1 | -2.8 | 4.6 | 6.6 | 4.0 | -4.4 | 26.4*
Cc1c(C(=O)Nc2nc(-c3ccccn3)cs2)oc2ccccc12 | 16.1* | -2.5 | -0.6 | 0.3 | 1.7 | 17.2
O=[N+]([O-])c1ccc(/C=N/Nc2ccnc3cc(Cl)ccc23)o1 | 6.7 | 1.4 | 4.5 | -2.5 | 0.8 | 28.1*
Nn1c(SCC(=O)N2CCN(S(=O)(=O)c3ccc(Cl)cc3)CC2)nnc1-c1cccs1 | 2.1 | 23.4 | -1.1 | 4.0 | 2.6 | 30.6*
